Results published in ChEMBL document CHEMBL4513143, “CO-ADD screening of University of Natural Resources and Life (Austria) compounds”.
Entries with a potency or affinity are not part of this list.

Assays:
Staphylococcus aureus = details: Concentration 32 ug.mL-1; ASSAY_TEST Inhibition of Bacterial Growth; detection method Absorption (OD600); MEDIA CAMHB; plate type 384well; NBS; CORNING #3640; time 18 hr
Escherichia coli = details: Concentration 32 ug.mL-1; ASSAY_TEST Inhibition of Bacterial Growth; detection method Absorption (OD600); MEDIA CAMHB; plate type 384well; NBS; CORNING #3640; time 18 hr

Compound [N-]=[N+]=NC[C@H]1OC(O)[C@@H](O)[C@@H]1O (some centres not stated) has an Inhibition (Staphylococcus aureus) of 29.31% and an Inhibition (Escherichia coli) of 18.39%.
